Measured values: PubChem BioAssay (NCI)
About 79,000 compounds went through this panel and 15% of them were active in at least one assay; those are over-represented in the sample as a whole. Active and inactive are the calls of the source. Rule as the data show it: active = growth inhibition above about 70%; inactive = the rest.

Key:
[1] = NCI Yeast Anticancer Drug Screen. Data for the rad50 strain (AID 155);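 also: 0% = growth of vehicle-only cultures of the same strain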; conditions: S. cerevisiae rad50 strain growth inhibition; at 50.0 µM; stronger effect = higher value
Method in brief: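 A DNA repair-deficient yeast mutant serves as the test organism; compound-induced growth inhibition is calculated against vehicle-treated cells.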

[2] = NCI Yeast Anticancer Drug Screen. Data for the mec2-1 strain (AID 157); conditions: S. cerevisiae mec2-1 strain, at 50.0 µM, stronger effect = higher value
Method in brief: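 Strain: mec2-1 (DNA repair/cell cycle alteration). Compound exposure, then growth measured; inhibition expressed relative to vehicle.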

[3] = NCI Yeast Anticancer Drug Screen. Data for the sgs1 mgt1 strain (AID 161);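 also: 0% = growth of cultures given vehicle only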; conditions: S. cerevisiae sgs1 mgt1 strain, at 50.0 µM, stronger effect = higher value
Method in brief: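 Read-out: growth inhibition vs vehicle controls. Cells: mutant yeast strain deficient in DNA damage repair.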

[4] = NCI Yeast Anticancer Drug Screen. Data for the cln2 rad14 strain (AID 165);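 also: 0% = growth equal to vehicle treated cultures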; conditions: S. cerevisiae cln2 rad14 strain, at 50.0 µM, stronger effect = higher value
Method in brief: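 Compounds are applied to the cln2 rad14 yeast strain, and growth is then compared with that of vehicle-treated cultures to give inhibition.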

[5] = NCI Yeast Anticancer Drug Screen. Data for the bub3 strain (AID 167); conditions: S. cerevisiae bub3 mutant strain, at 50.0 µM, stronger effect = higher value
Method in brief: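 Inhibition values come from growth of compound-treated mutant yeast normalised to vehicle-treated controls.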

[6] = NCI Yeast Anticancer Drug Screen. Data for the mlh1 rad18 strain (AID 175); conditions: S. cerevisiae mlh1 rad18 strain growth inhibition; at 50.0 µM; stronger effect = higher value
Method in brief: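 Read-out is yeast growth inhibition, calculated against vehicle-only controls. The compound was applied to a strain engineered with DNA damage repair alterations.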

Measured: growth inhibition

COc1cccc(N(CCO)C2CCCCC2)c1
inactive: [1] 12.8% | [2] 4.2% | [3] 18.2% | [4] 15.7% | [5] 10.9% | [6] 2%

Cc1c2oc3c(C)ccc(C(=O)NCc4cccnc4)c3nc-2c(C(=O)NCc2cccnc2)c(N)c1=O
inactive: [1] 42.6% | [2] -0.85% | [3] -6.85% | [4] 7.55% | [5] 2.6% | [6] 13.1%

c1cc(CNCCN2CCNCC2)ccn1
inactive: [1] 7.45% | [2] -34.2% | [3] -3.7% | [4] -1.9% | [5] -48.9% | [6] 16.8%

COc1cc(CCNC2=CC(=O)c3ncccc3C2=O)ccc1O
inactive: [1] 31.6% | [2] 34% | [3] -8.25% | [4] 4.95% | [5] 5.8% | [6] 14.3%

O=C1CC(c2ccccc2)=NCCN1
inactive: [1] -9.2% | [2] 16.2% | [3] 11.9% | [4] -3.55% | [5] -19.4% | [6] -7.25%

CCc1nc(-c2ccccc2)nc2c1nc(-c1ccc(C)cc1)n2Nc1ccccc1
inactive: [1] 0.85% | [2] 6.05% | [3] -2.95% | [4] -0.25% | [5] -4.45% | [6] 20.9%

O=C(CCCCl)c1ccc(O)cc1
inactive: [1] -29.4% | [2] -36% | [3] 2.75% | [4] 11.8% | [5] -17.6% | [6] 0.1%

Cc1nc(Nc2ccc([N+](=O)[O-])cc2)sc1C(=O)/C=C/c1ccc(N(C)C)cc1
inactive: [1] 5.1% | [2] -6.85% | [3] 5.6% | [4] 16.2% | [5] 18.6% | [6] -1.1%

CCSC(SCC)C(NC(C)=O)C(OC(C)=O)C(OC(C)=O)C(COC(C)=O)OC(C)=O (configuration not stated)
inactive: [1] 23.4% | [2] -3.25% | [3] -0.2% | [4] 8.25% | [5] -2.7% | [6] 10.6%

Nc1cc2c(O)cc(S(=O)(=O)O)cc2cc1S(=O)(=O)O
inactive: [1] -5.9% | [2] 8.15% | [3] 2.35% | [4] 14.1% | [5] 34.2% | [6] -4.3%

COC(=O)c1cc(-c2ccc(N)cc2)c2c(=O)n(-c3ccccc3)[nH]c2n1
inactive: [1] 26.1% | [2] 19% | [3] 30.9% | [4] -0.65% | [5] -1.4% | [6] 6.45%

COC(=O)c1cnccn1
inactive: [1] -3.3% | [2] -1.35% | [3] -3.85% | [4] -27.4% | [5] 0.75% | [6] -6.3%

CCOC(=O)c1ccc(NC(=O)c2ccc(Cl)cc2Cl)cc1
inactive: [1] -7.7% | [2] 18.6% | [3] 6.5% | [4] -18.1% | [5] 36.6% | [6] -4.25%

CCCCCCCCCCCOCCC1C(C(C)OCCN2CCCC2)OC2OC(C)(C)OC21 (configuration not stated)
active: [1] 91.5% | [2] 92.8% | [3] 90.5% | [4] 90.4% | [5] 88.2% | [6] 89%

CSC(C(=O)O)c1cc(-c2c(Cl)cccc2Cl)no1 (configuration not stated)
inactive: [1] -1.95% | [2] 23.8% | [3] 29% | [4] 8.85% | [5] 24.4% | [6] 22.9%

Cc1ccc(-c2cc(=O)c3cccc(CC(=O)O)c3o2)cc1
inactive: [1] 47.4% | [2] -38.9% | [3] -20.5% | [4] -3.45% | [5] -25.8% | [6] -1.2%

N=c1ncn(C/C=C/c2ccccc2)c2nc[nH]c12
inactive: [1] -12.7% | [2] -28.4% | [3] -8.55% | [4] -11.4% | [5] -63.3% | [6] 5%

CCOC(=N)Cc1ccccc1
inactive: [1] 3.7% | [2] 21.1% | [3] 4.6% | [4] -10.8% | [5] 23.4% | [6] -27.9%

Cn1cnc([N+](=O)[O-])c1SC1=NCCS1
inactive: [1] 7.8% | [2] -1.4% | [3] 10.2% | [4] 25.3% | [5] 22.9% | [6] -7.5%

CCOCCOC(=O)CCC1CCCCC1
inactive: [1] 29.8% | [2] 16.5% | [3] 9.1% | [4] 11.2% | [5] 19% | [6] 29.6%

O=C(/C=C/c1ccccc1Cl)c1ccccc1[N+](=O)[O-]
active: [1] 96% | [2] 97.5% | [3] 97.7% | [4] 94.7% | [5] 96.5% | [6] 95.7%

CN(C)c1ncnc2c1ncn2C1OC(CO)C(O)C1O (configuration not stated)
inactive: [1] 14.2% | [2] 20% | [3] 4% | [4] -34.4% | [5] 18.1% | [6] 24.5%

O=C(O)COc1cc(Br)cc(Br)c1
inactive: [1] 1.4% | [2] -14.2% | [3] -7.55% | [4] 16% | [5] -3.9% | [6] -1.7%

O=C(NNC(=O)c1ccccc1Br)c1ccccc1
inactive: [1] -17.6% | [2] -45% | [3] -5.4% | [4] 3.45% | [5] -21.5% | [6] -23.6%

CC1CCC(C(C)(C)O)CC1O (configuration not stated)
inactive: [1] -12.9% | [2] 2.05% | [3] 0.9% | [4] -9.05% | [5] -16.8% | [6] -7.55%

O=C(NC(Cc1ccccc1)C(=O)N1CCOCC1)c1ccccc1 (configuration not stated)
inactive: [1] 6.1% | [2] 12.6% | [3] -1.35% | [4] 3.2% | [5] 1.85% | [6] -0.35%

CCc1cc(Cc2cc(CC)c(NC(=O)C(=O)CC(=O)c3sc(-c4cccnc4)nc3C)c(CC)c2)cc(CC)c1NC(=O)C(=O)CC(=O)c1sc(-c2cccnc2)nc1C
inactive: [1] -26.8% | [2] -26.9% | [3] -27.8% | [4] -0.05% | [5] -35.9% | [6] -19.8%

CC(C)(Cc1ccccc1)NC1=NCCO1
inactive: [1] -31.9% | [2] -18.8% | [3] -17.6% | [4] -6.2% | [5] -12.2% | [6] -2.6%

CC1(C)CCCC/C1=N\O
inactive: [1] 5.5% | [2] 24.2% | [3] 3.8% | [4] 24.4% | [5] 23.2% | [6] 3.3%

CCCCc1c2c(nc3c1CCc1cc4c(nc1-3)-c1nc3c(c(CCCC)c1CC4)CCC/C3=C\c1ccccc1)/C(=C/c1ccccc1)CCC2
inactive: [1] 16.6% | [2] 3.2% | [3] -0.25% | [4] 5.4% | [5] 5.05% | [6] 2.8%

Cc1ccc(-c2n[nH]c(CC#N)n2)cc1
inactive: [1] 5.55% | [2] 1.6% | [3] -4.6% | [4] -12.7% | [5] -1.55% | [6] 18.7%

CC[CH2][Sn]([CH2]CC)([O]C(=O)Cc1ccc(F)cc1)[O][Sn]([CH2]CC)([CH2]CC)[O]C(=O)Cc1ccc(F)cc1
active: [1] 90.2% | [2] 89.4% | [3] 87.8% | [4] 82.8% | [5] 89.1% | [6] 83.6%

O=C(CSSCC(=O)Nc1ccccc1O)Nc1ccccc1O
inactive: [1] -11.2% | [2] -8.15% | [3] -11.7% | [4] -24.1% | [5] 27.2% | [6] -4.85%

O=C(O)c1ccc2ccccc2c1C(=O)c1ccc(F)cc1
inactive: [1] 10.1% | [2] -1.6% | [3] 17.9% | [4] 18.3% | [5] 20.3% | [6] 3.1%

CC(=O)Nc1ccc(C(=O)NN2C(=O)C(Cl)C2c2ccccc2O)cc1 (configuration not stated)
inactive: [1] -24.8% | [2] -16.3% | [3] -45.9% | [4] 0.15% | [5] -38.1% | [6] -32.9%

COc1ccc(/C(C#N)=C\c2ccc(N(C)C)cc2)cc1
inactive: [1] -4.8% | [2] -13.1% | [3] 3.1% | [4] -21.2% | [5] 10.2% | [6] -14.3%

C[Si](C)(C)OC=C1CCCCC1
inactive: [1] 12.1% | [2] -3.95% | [3] -3.55% | [4] -29.2% | [5] -21.4% | [6] 9.7%
